{"source": "PubChem BioAssay (Tox21)", "note": "Unmarked numbers belong to inactive results. Calls of active or inactive are those of the source. Calls follow the shape of the dose curve; as a rule, active = well fitted curve in the direction sought with a large enough effect in the repeat runs; inconclusive = weak or mixed curves; inactive = flat fitted curve, though single readings scatter. % is scaled to controls: 0 for no effect and ±100 for the full control effect."}
{"assay": "qHTS assay to test for compound auto fluorescence at 590 nm (red) in HepG2 cells (AID 720674)", "conditions": "HepG2 autofluorescence, red 540/590 nm, 1 h; series mostly up to 91.3 µM; fluorescence, relative to Rose Bengal: at the top concentration", "source_text": "U.S. Tox21 Program National Center for Advancing Translational Sciences [NCATS] NIH Chemical Genomics Center [NCGC] U.S. Environmental Protection Agency [EPA] National Institutes of Environmental Health Sciences [NIEHS] National Toxicology Program [NTP] U.S. Food and Drug Administration [FDA] Tox21 Assay Overview: Compound auto fluorescence often interferes with screening of the compound library against various biological targets and signaling pathways. Some of these compounds may have fluorophoric properties. Such properties may interfere with the assay outputs resulting in false positives and/or negatives. To decrease such complications and ensure the compound activities are relevant in terms of biological response, the Tox21 10K compound library was screened for auto fluorescence. From the fluorophores used as reporter signals in our screening assays, the auto fluorescence equivalencies of compounds against three fluorophores have been evaluated: Triamterene, Fluorescein and Rose Bengal sodium for blue, green and red fluorescence, respectively. The fluorescence intensities were measured using Excitation/Emission wavelengths at 405/460nm, 485/535nm and 540/590nm for blue, green and red labels, respectively. This assay includes the red fluorescence data.\nTox21 Assay Protocol Summary: 2,000 HepG2 cells in 5 uL of culture medium (MEM containing 10% FBS) per well were dispensed into black wall/clear bottom 1536-well plates using a Multidrop Combi Dispenser (ThermoFisher Scientific, Waltham, MA). The assay plates were incubated overnight at 37 C to allow cell attachment to the well bottom, followed by the transfer of 23 nL compound or DMSO vehicle by a pintool work station (Kalypsys , San Diego, CA). After the assay plates were incubated for 1 hr at 37 C and 5% CO2, fluorescence intensities in the assay plates were measured by an Envision (PerkinElmer, Shelton, CT) plate reader using three labels for measuring blue, green and red fluorescence at […] 460, 535 and 590 nm respectively."}
{"compound": "C=CCCC(=O)O", "fluorescence, relative to Rose Bengal": "-0.112%"}
{"compound": "NC(=O)N1c2ccccc2CC(=O)c2ccccc21", "fluorescence, relative to Rose Bengal": "0.633% [at 46 µM]"}
{"compound": "CCN1C=CN(C)C1C", "note": "(stereo not given)", "fluorescence, relative to Rose Bengal": "-0.205%"}
{"compound": "COc1cc(-c2ccc(=O)[nH]n2)ccc1OC(F)F", "fluorescence, relative to Rose Bengal": "-0.0692% [at 46 µM]"}
{"compound": "O=C(c1ccccc1)C1(O)CCCCC1", "fluorescence, relative to Rose Bengal": "0.0021%"}
{"compound": "CCNS(=O)(=O)c1ccc(C)cc1", "fluorescence, relative to Rose Bengal": "0.0163% [at 95.7 µM]"}
{"compound": "COC(=O)C1=C(C)NC(C)=C(C(=O)OC(C)C)C1c1cccc2nonc12", "note": "(stereo not given)", "fluorescence, relative to Rose Bengal": "0.351% [at 18.6 µM]"}
{"compound": "O=C(CO)[C@@H](O)[C@H](O)[C@@H](O)CO", "fluorescence, relative to Rose Bengal": "-0.0286% [at 46 µM]"}
{"compound": "O=CN(CCO)CCO", "fluorescence, relative to Rose Bengal": "0.146%"}
{"compound": "C[N+]1(C)[C@@H]2CC(OC(=O)[C@H](CO)c3ccccc3)C[C@H]1[C@@H]1O[C@@H]12", "note": "(stereo not given in full)", "fluorescence, relative to Rose Bengal": "0.0381% [at 46 µM]"}
{"compound": "C=CCOCC(O)CO", "note": "(stereo not given)", "fluorescence, relative to Rose Bengal": "0.24%"}
{"compound": "CO[C@@]1(NC(=O)C(C(=O)O)c2ccc(O)cc2)C(=O)N2C(C(=O)O)=C(CSc3nnnn3C)CO[C@@H]21", "note": "(stereo not given in full)", "fluorescence, relative to Rose Bengal": "0.111% [at 18.6 µM]"}
{"compound": "CCOc1ccc2nc(S(N)(=O)=O)sc2c1", "fluorescence, relative to Rose Bengal": "0.218% [at 46 µM]"}
{"compound": "C=CC(C)(CCC=C(C)C)OC(=O)CC", "note": "(stereo not given)", "fluorescence, relative to Rose Bengal": "-0.188%"}
{"compound": "Nc1ccn([C@@H]2O[C@H](CO)[C@@H](O)C2O)c(=O)n1", "note": "(stereo not given in full)", "outcome": "inactive"}
{"compound": "C=CC(=O)OCCCl", "fluorescence, relative to Rose Bengal": "0.0929% [at 95.7 µM]"}
{"compound": "Cc1ccc(C(=O)Nc2ccc(S(=O)(=O)O)c3cc(S(=O)(=O)O)cc(S(=O)(=O)O)c23)cc1NC(=O)c1cccc(NC(=O)Nc2cccc(C(=O)Nc3cc(C(=O)Nc4ccc(S(=O)(=O)O)c5cc(S(=O)(=O)O)cc(S(=O)(=O)O)c45)ccc3C)c2)c1", "fluorescence, relative to Rose Bengal": "-0.554% [at 46 µM]"}
{"compound": "CC(C)(CCC(=O)O)C(=O)O", "fluorescence, relative to Rose Bengal": "-0.004% [at 95.7 µM]"}
{"compound": "CC(C)=CCC/C(C)=C/C#N", "fluorescence, relative to Rose Bengal": "0.807% [at 95.7 µM]"}
{"compound": "C=COCC1CCC(COC=C)CC1", "note": "(stereo not given)", "fluorescence, relative to Rose Bengal": "0.072%"}
{"compound": "CO[C@@]1(NC(=O)CSC[C@@H](N)C(=O)O)C(=O)N2C(C(=O)O)=C(CSc3nnnn3C)CS[C@@H]21", "fluorescence, relative to Rose Bengal": "0.0604% [at 46 µM]"}
{"compound": "CCCCCCCC1CCCC1=O", "note": "(stereo not given)", "fluorescence, relative to Rose Bengal": "-0.42%"}
{"compound": "C[C@H]1C[C@H]2[C@@H]3CCC4=CC(=O)C=C[C@]4(C)[C@H]3C(=O)C[C@]2(C)[C@@]1(O)C(=O)CO", "fluorescence, relative to Rose Bengal": "0.0129% [at 46 µM]"}
{"compound": "Cc1ccc(-c2ncc(Cl)cc2-c2ccc(S(C)(=O)=O)cc2)cn1", "fluorescence, relative to Rose Bengal": "-0.157% [at 46 µM]"}
{"compound": "CCOc1ccccc1OCC", "fluorescence, relative to Rose Bengal": "-0.0588%"}
{"compound": "C=C(C)C(=O)OCC1CCCO1", "note": "(stereo not given)", "fluorescence, relative to Rose Bengal": "0.191%"}
{"compound": "CCCCCCCCCCCCCCCCCCO", "fluorescence, relative to Rose Bengal": "-0.0823% [at 46 µM]"}
{"compound": "CC(=O)Oc1cccc(C)c1", "fluorescence, relative to Rose Bengal": "0.394% [at 46 µM]"}
{"compound": "COc1cccc(OC)c1C(=O)N[C@@H]1C(=O)N2[C@@H]1SC(C)(C)[C@@H]2C(=O)O", "fluorescence, relative to Rose Bengal": "-0.389% [at 46 µM]"}
{"compound": "C=CCCCCCCCCC(=O)OCC", "fluorescence, relative to Rose Bengal": "0.065%"}
{"compound": "CN(C)CCN(C)CCN(C)C", "fluorescence, relative to Rose Bengal": "-0.211%"}
{"compound": "C=C[Si](OC(C)=O)(OC(C)=O)OC(C)=O", "fluorescence, relative to Rose Bengal": "0.0536%"}
{"compound": "CCCCc1ccc2c(n1)[C@@H](c1ccc(OC)cc1C[C@H](C)C(=O)O)[C@H](C(=O)O)[C@H]2c1ccc2c(c1)OCO2", "fluorescence, relative to Rose Bengal": "0.026%"}
{"compound": "O=[N+]([O-])c1ccc(/C=N\\O)o1", "fluorescence, relative to Rose Bengal": "0.44% [at 46 µM]"}
{"compound": "C[C@@H]1C[C@H]2[C@@H]3C[C@H](F)C4=CC(=O)C(Cl)=C[C@]4(C)[C@@]3(F)[C@@H](O)C[C@]2(C)[C@@]1(O)C(=O)CO", "fluorescence, relative to Rose Bengal": "-0.0392% [at 46 µM]"}
{"compound": "COc1cc(C)nc(-n2nc(C)cc2OC)n1", "fluorescence, relative to Rose Bengal": "-0.559% [at 18.6 µM]"}
{"compound": "Cc1ccc(C(=O)c2ccc(CC(=O)O)n2C)cc1", "fluorescence, relative to Rose Bengal": "0.352% [at 18.6 µM]"}
{"compound": "CC[N+](C)(CC)CCOC(=O)C1c2ccccc2Oc2ccccc21", "fluorescence, relative to Rose Bengal": "-0.328% [at 46 µM]"}
{"compound": "CCOC(=O)c1ccccc1", "fluorescence, relative to Rose Bengal": "0.0116%"}
{"compound": "Cc1ccc(C(=O)c2ccccc2)cc1", "fluorescence, relative to Rose Bengal": "-0.355%"}
